Our source for the composite z-score and z-score values is PubChem BioAssay.

Active and inactive are the calls of the source.

Test [1] concerns Plasmodium falciparum Sir2 (PF13_0152, Sir2A). Kind of test: Plasmodium falciparum Sir2A binding compounds – biochemical, small-molecule microarray, 635 nm fluorescence, primary screen (AID 1098).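 Further: score merges spot fluorescence intensity with its signal-to-noise ratio.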 The following applies: fluorescence 635 nm, higher = more signal.
Test [2] in a line: probe aDKK1 binding to arrayed compounds – biochemical, biotinylated probe, 635/667 nm fluorescence, primary screen (AID 1099).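 Further: score merges 667nm spot fluorescence with signal to noise across triplicate slides.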 The following applies: small-molecule microarray, higher = more signal.
A short description of test [3]: probe aCHRDL2 binding to arrayed compounds – biochemical, biotinylated probe, 635/667 nm fluorescence, primary screen (AID 1100). The following applies: small-molecule microarray, higher = more signal.
Test [4] can be described thus: change in splice reporter luminescence, either direction, cell-based, HEK293, spliceosome inhibition project, primary screen (AID 1101).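 Further: HEK293 cells carrying a splicing-competent luciferase reporter gene; test concentration not given here.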 As to conditions: HEK293 splicing luciferase reporter, 24 h, higher = more signal, called active from +8 up or from −8 down.
Test [5] concerns the target Fibroblast growth factor 10 (Homo sapiens) (UniProt O15520). Kind of test: compounds binding fibroblast growth factor 10 – biochemical, small-molecule microarray, 635 nm fluorescence, primary screen (AID 1102). As to conditions: FGF10 binding, fluorescence 635 nm, higher = more signal.
Test [6] concerns glycogen synthase kinase-3 (GSK3A per assay name; protocol says GSK3B). Kind of test: compounds binding glycogen synthase kinase-3 – biochemical, small-molecule microarray, 635 nm fluorescence, GSK3A, primary screen (AID 1103). Further: the record names both GSK3A and GSK3B. The following applies: fluorescence 635 nm, higher = more signal.
Test [7] addresses Epidermal growth factor receptor (Homo sapiens) (UniProt P00533). The test is described as follows: compounds binding epidermal growth factor receptor – biochemical, small-molecule microarray, 635 nm fluorescence, primary screen (AID 1104).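 Further: score merges 667 nm emission intensity with spot signal to noise over triplicate slides.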 As to conditions: EGFR binding, higher = more signal.
In test [8] the target is Follistatin-related protein 3 (Homo sapiens) (UniProt O95633). Kind of test: compounds binding follistatin-related protein 3 – biochemical, small-molecule microarray, 635 nm fluorescence, primary screen (AID 1105).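 Further: score merges emission near 667 nm and signal to noise per printed spot across three slides.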 As to conditions: FSTL3 binding, higher = more signal.
Test [9] addresses Dickkopf-related protein 1 (Homo sapiens) (UniProt O94907). The test is described as follows: small molecules binding DKK1 protein – biochemical, small-molecule microarray, 635 nm fluorescence scan, primary screen (AID 1106).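 Further: score merges emission near 667 nm with signal to noise over three replicate slides.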 As to conditions: higher = more signal.
Test [10] deals with Inhibin beta A chain (activin A). The test is described as follows: small molecules binding activin A – biochemical, small-molecule microarray, 635 nm fluorescence scan, primary screen (AID 1107).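 Further: mouse activin A protein probed at 4.33 µg/mL on printed slides; score merges bound-protein fluorescence near 667 nm with spot signal-to-noise.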 As to conditions: INHBA, higher = more signal.
Test [11] deals with Human papillomavirus type 1a protein E7 (residues 44-93). Kind of test: small molecules binding HPV E7 44-93 – biochemical, small-molecule microarray, residues 44-93, 635 nm fluorescence, primary screen (AID 1108).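 Further: E7 fragment applied at 1 µg/mL in TBST for 1 h at 4 C; score combines spot fluorescence with its signal to noise ratio.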 As to conditions: fluorescence 635 nm, higher = more signal.
Test [12] can be described thus: hepatitis C replication reporter changes, two-sided – Huh7 cells, luciferase reporter, HCV replication inhibitor project, primary screen (AID 1109).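 Further: huh7 hepatoma cells harbouring a luciferase neomycin HCV replicon reporter; luciferase luminescence as measure of HCV replicon replication; test concentration not given here.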 As to conditions: Huh7 HCV replicon luciferase reporter, 48 h; higher = more signal. On the technique in general: A reporter such as luciferase makes a cellular process visible.
The target in test [13] is Left-right determination factor 2 (Homo sapiens) (UniProt O00292). Kind of test: small molecules binding LEFTY2 protein – biochemical, small-molecule microarray, 635 nm fluorescence scan, primary screen (AID 1110). As to conditions: higher = more signal.
Test [14] addresses Calmodulin-1 (Homo sapiens) (UniProt P0DP23). The test is described as follows: small molecules binding calmodulin-1 with EGTA – biochemical, small-molecule microarray, Cy5-labelled CALM1, profiling panel (AID 1111).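 Further: labelled calmodulin applied in Tris saline Tween buffer holding calcium plus EGTA and DTT.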 As to conditions: Cy5-CALM1 binding fluorescence, higher = more signal.
The target is the same in test [15]. The test is described as follows: small molecules binding Ca-loaded calmodulin-1 – biochemical, small-molecule microarray, Cy5-labelled CALM1, plus calcium, artefact control for SMM control-protein annotation, profiling panel (AID 1112).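 Further: score merges spot fluorescence with signal to noise from triplicate slides.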 The following applies: Cy5-CALM1 binding fluorescence, higher = more signal.
A short description of test [16]: probe aWnt5a binding to arrayed compounds – biochemical, biotinylated probe, 635/667 nm fluorescence, primary screen (AID 1113).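 Further: score merges 667 nm fluorescence intensity with signal-to-noise per printed feature.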 The following applies: small-molecule microarray, higher = more signal.
A short description of test [17]: probe aShh binding to arrayed compounds – biochemical, biotinylated probe, 635/667 nm fluorescence, primary screen (AID 1114).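 Further: probe is biotin-labelled aShh protein from a stem cell growth factor screen; measures binding of labelled protein to compounds printed on the slide; score merges feature fluorescence at 667 nm with signal-to-noise.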 The following applies: small-molecule microarray, higher = more signal.
Test [18] in a line: probe aNog binding to arrayed compounds – biochemical, biotinylated probe, 635/667 nm fluorescence, primary screen (AID 1115).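 Further: probe is biotinylated aNog protein used at 0.15 µg/mL for 1 h at 4 C; z-score combines 667 nm fluorescence of each spot with its signal to noise.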 As to conditions: small-molecule microarray, higher = more signal.
For test [19], the target named is Torsin-1A-interacting protein 1 (Homo sapiens) (UniProt Q5JTV8). The test is described as follows: compound microarray binding of lysate hLAP1 – cell lysate, small-molecule microarray, COS7 lysate, 635/667 nm fluorescence, primary screen (AID 1116). The following applies: 635 nm fluorescence, higher = more signal.
The target of test [20] is Alpha-bungarotoxin (Bungarus multicinctus) (UniProt P60615). Kind of test: compounds binding labelled alpha-BTX control protein – biochemical, small-molecule microarray, Alexa647 label, 635/667 nm fluorescence, artefact control for SMM control protein annotation, profiling panel (AID 1117). The following applies: alpha-BTX-A647 binding fluorescence, higher = more signal.
Alpha-bungarotoxin (Bungarus multicinctus), sequence (P60615 whole entry, looked up): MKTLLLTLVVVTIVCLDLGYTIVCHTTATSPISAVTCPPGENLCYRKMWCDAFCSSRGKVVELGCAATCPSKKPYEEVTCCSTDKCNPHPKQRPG

Torsin-1A-interacting protein 1 (Homo sapiens), sequence (Q5JTV8 whole entry, looked up): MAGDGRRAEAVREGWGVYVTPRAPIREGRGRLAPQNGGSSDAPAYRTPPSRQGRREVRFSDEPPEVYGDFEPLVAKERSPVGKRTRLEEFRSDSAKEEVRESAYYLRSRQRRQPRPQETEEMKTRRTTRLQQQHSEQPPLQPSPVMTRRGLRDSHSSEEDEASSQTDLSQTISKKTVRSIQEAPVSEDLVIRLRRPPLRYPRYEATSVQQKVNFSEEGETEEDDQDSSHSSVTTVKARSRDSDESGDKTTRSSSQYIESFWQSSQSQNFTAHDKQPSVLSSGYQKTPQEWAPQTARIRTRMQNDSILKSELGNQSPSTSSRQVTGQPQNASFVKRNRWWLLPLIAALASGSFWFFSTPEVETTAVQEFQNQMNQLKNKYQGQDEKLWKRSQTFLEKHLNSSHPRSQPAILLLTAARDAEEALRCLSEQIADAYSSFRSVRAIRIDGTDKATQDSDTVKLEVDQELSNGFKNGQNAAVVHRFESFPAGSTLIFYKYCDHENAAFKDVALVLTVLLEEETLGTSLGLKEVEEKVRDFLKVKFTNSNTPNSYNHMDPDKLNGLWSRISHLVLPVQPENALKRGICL
Follistatin-related protein 3 (Homo sapiens), sequence (O95633 whole entry, looked up): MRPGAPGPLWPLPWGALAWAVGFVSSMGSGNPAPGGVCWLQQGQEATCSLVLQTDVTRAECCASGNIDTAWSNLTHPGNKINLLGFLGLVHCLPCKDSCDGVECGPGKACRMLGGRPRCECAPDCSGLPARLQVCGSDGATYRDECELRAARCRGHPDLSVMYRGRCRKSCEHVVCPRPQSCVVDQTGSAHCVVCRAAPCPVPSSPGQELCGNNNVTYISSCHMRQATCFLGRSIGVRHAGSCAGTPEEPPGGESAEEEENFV
Dickkopf-related protein 1 (Homo sapiens), sequence (O94907 whole entry, looked up): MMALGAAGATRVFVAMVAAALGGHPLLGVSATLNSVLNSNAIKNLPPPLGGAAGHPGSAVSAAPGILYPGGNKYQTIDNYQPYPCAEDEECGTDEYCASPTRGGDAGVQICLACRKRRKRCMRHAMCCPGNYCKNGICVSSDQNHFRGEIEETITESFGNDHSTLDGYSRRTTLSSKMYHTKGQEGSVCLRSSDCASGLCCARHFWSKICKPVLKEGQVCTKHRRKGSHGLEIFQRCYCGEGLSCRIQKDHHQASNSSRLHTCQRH
Epidermal growth factor receptor (Homo sapiens), sequence (P00533 whole entry, looked up): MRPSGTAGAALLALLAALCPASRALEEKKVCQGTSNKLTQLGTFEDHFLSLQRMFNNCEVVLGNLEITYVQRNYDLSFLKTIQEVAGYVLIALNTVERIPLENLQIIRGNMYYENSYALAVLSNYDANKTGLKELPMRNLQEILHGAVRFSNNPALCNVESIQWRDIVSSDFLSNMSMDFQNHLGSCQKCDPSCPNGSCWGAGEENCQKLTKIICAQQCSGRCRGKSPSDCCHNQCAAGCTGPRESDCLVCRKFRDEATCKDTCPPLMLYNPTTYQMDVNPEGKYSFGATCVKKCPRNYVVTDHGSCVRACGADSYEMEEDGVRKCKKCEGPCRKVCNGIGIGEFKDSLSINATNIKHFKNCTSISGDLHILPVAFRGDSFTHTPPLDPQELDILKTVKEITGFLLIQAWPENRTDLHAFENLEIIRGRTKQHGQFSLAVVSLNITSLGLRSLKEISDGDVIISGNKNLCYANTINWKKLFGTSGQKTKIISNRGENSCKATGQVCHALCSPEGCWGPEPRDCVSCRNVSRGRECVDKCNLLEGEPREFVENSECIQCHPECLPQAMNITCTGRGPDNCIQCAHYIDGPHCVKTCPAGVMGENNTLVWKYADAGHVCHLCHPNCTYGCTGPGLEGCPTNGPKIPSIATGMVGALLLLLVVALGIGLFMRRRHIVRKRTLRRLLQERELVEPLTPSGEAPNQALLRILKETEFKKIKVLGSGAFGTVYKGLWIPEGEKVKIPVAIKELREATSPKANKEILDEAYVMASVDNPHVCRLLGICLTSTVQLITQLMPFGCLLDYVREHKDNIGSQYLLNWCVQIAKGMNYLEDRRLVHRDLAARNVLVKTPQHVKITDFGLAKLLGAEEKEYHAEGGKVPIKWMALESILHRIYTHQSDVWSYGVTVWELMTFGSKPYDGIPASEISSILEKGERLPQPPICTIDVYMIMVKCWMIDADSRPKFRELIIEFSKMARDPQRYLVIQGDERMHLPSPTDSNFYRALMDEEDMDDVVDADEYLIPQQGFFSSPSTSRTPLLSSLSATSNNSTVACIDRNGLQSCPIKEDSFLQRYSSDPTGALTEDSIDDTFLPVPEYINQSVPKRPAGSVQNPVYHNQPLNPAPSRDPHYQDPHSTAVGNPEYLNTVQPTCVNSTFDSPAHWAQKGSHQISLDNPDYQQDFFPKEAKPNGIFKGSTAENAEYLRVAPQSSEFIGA
Left-right determination factor 2 (Homo sapiens), sequence (O00292 whole entry, looked up): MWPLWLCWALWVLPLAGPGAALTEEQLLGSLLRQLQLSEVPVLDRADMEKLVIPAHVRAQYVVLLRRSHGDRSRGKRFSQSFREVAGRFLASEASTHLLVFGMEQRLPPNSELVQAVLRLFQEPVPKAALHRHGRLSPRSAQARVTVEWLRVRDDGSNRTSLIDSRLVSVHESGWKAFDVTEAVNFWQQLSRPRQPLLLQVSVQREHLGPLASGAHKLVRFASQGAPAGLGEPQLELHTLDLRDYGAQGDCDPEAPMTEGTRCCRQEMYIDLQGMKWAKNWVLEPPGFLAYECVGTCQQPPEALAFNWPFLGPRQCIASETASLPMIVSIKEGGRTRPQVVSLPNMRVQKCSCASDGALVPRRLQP
Fibroblast growth factor 10 (Homo sapiens), sequence (O15520 whole entry, looked up): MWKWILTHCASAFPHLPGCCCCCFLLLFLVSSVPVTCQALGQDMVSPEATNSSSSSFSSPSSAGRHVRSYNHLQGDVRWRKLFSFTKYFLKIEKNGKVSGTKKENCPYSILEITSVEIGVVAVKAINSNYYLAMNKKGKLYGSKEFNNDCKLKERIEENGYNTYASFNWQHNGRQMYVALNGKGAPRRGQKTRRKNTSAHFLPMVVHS

Consider `CC(C)N1C(=O)[C@@]2(Cc3ccccc31)c1ccccc1C(=O)N(Cc1ccccc1Cl)[C@H]2c1ccc(CO)cc1`, for which the composite z-score was 0.465 in test [1]; -0.0724 in test [2]; 0.621 in test [3]; -1 in [5]; -1.24 in test [6]; -1.25 in [7]. The composite z-score is -0.785 in test [8]; -0.979 in test [9]; 0.781 in test [10]; -0.469 in test [11]; -0.893 in [13]; -0.493 in test [14]. The composite z-score in test [15] is -0.805; in [16], -0.105; in test [17], -0.262; in test [18], -0.179; in test [19] it was -1.05; in test [20] it was -0.216. Also, the z-score in test [4] was -1 (inactive); in test [12], -0.791.
Regarding `C=C[C@@H](COC(=O)OC(C)(C)C)N(Cc1ccc(OC)cc1)S(=O)(=O)c1ccc(Br)cc1`, the composite z-score is 0.487 in [1]; -0.189 in test [2]; 0.166 in test [3]; 0.541 in test [5]; 0.632 in [6]; 0.691 in [7]. In addition, the composite z-score is 1 in test [8]; 0.513 in [9]; 0.841 in test [10]; 1.28 in test [11]; 0.537 in test [13]; -0.042 in test [14]. Besides, the composite z-score in test [15] is -0.439; in test [16], -0.0977; in test [17] it was 0.0121; in [18], -0.326; in [19] it was 0.173; in test [20], 0.268. Also, the figures for the z-score in test [4] and in test [12] were 0.255 (inactive) and -0.987, respectively.
For the compound `COC(=O)[C@@]1(Cc2ccc(F)cc2)[C@H]2c3cc(C(=O)N(C)C)n(Cc4ccc(Cl)c(C(F)(F)F)c4)c3C[C@H]2CN1C(=O)c1ccccc1`, the composite z-score amounted to 0.546 in [1]; 1.6 in test [2]; 1.46 in [3]; 0.336 in test [5]; 1.31 in test [6]; 0.175 in test [7]. In addition, the composite z-score in test [8] is 0.923; in test [9], -0.473; in [10], 0.651; in test [11], 0.199; in [13], -0.401; in test [14] it was 2.75. Besides, the composite z-score was 1.63 in [15]; -0.101 in test [16]; -0.0578 in test [17]; -0.222 in test [18]; 2.41 in test [19]; 2.36 in test [20]. Further, the z-score is -2.25 (inactive) in test [4] and -2.11 in test [12].
For `C=CCC(OC(C)=O)[C@@H]1[C@@H](N(Cc2ccc(-c3ccccc3)cc2)C(=O)c2ccc(-c3ccccc3)cc2)c2cc(OCCCO)ccc2N1C(=O)Cc1ccc2ccccc2c1` (stereo not given in full), the composite z-score in test [1] was -0.316; in test [2] it was -0.108; in test [3], 0.336; in test [5], -0.133; in test [6], -0.0682; in test [7], 0.0825. Besides, the composite z-score in [8] is 0.394; in test [9], 0.0989; in [10], 1.11; in [11], 0.422; in test [13] it was 0.0959; in test [14] it was 0.436. For the same compound, the composite z-score in test [15] was 0.704; in [16], -0.0566; in test [17], -0.345; in [18] it was 0.221; in test [19] it was 0.359; in [20], 0.0054. Besides, the figures for the z-score in test [4] and in [12] were -0.412 (inactive) and -0.4, respectively.
Turning to `COc1cc(C(O)C2C=CC3C(=O)NC(=O)C3N2Nc2ccccn2)cc(OC)c1OC` (stereo not given), the composite z-score in [1] was 1.18; in test [2], -0.149; in test [3], 0.418; in test [5], 0.12; in test [6], 0.211; in test [7] it was 0.635. The composite z-score was -0.027 in test [8]; 0.336 in test [9]; 0.791 in test [10]; 1.04 in [11]; 0.0534 in test [13]; -0.0338 in test [14]. Also, the composite z-score in [15] was -0.62; in test [16], -0.128; in test [17] it was -0.243; in [18], 0.416; in test [19], 0.531; in test [20], -0.0198. Moreover, the z-score was 1.53 (inactive) in test [4] and -0.178 in test [12].
In the case of `CC(C)C(=C=CC[C@@H](O)c1ccc(OCCO)cc1)C[C@@H](O)COCc1ccccc1`, the composite z-score in test [1] was 0.413; in [2], -0.133; in [3], -0.222; in test [5], 1.23; in test [6], 0.099; in test [7], -0.516. The composite z-score in test [8] is 0.478; in test [9], -0.198; in [10], 0.992; in test [11], 0.702; in test [13], 0.164; in test [14], -0.774. Moreover, the composite z-score in [15] was -0.918; in [16], 0.505; in test [17], -0.0553; in test [18] it was 0.526; in test [19], 1.51; in test [20], 0.119. The figures for the z-score in [4] and in [12] were -1.97 (inactive) and -0.453, respectively.
